This is a sample that favours compounds with a hit; in the whole collection about 12% have one here.
MARV entry inh = Marburg virus entry inhibition. Marburg virus pseudotyped entry inhibition, cell reporter. Potency, µM (titrated, usually from 37.8 µM), hits mostly inhibitors. actives 1.8% (n = 300,000); calls by dose curve; tested in HEK293 cells
Cycloheximide cs = counter-screen hit for Shiga toxin inhibitors, cycloheximide; cell reporter, cycloheximide protein synthesis inhibition counterscreen; max response, %; actives 12% (n = 300,000); in the data active = max response mostly above about 13%, no sharp cut-off; inactive = mostly below about 14%; note: read at 38.3 µM for the half of the compounds with a filed dose
Shiga inhibitor = Shiga toxin inhibition | Vero cells, Shiga toxin protein synthesis inhibition reporter | inhibition, % at 38.7 µM | actives 9.2% (n = 290,000); in the data active = inhibition mostly above about 28%, no sharp cut-off; inactive = mostly below about 43%
Lassa entry inh = Lassa virus entry inhibition; Lassa virus pseudotype entry inhibition, cell reporter; Potency, µM (doses to about 37.9 µM), actives largely listed as inhibitors; actives 1.2% (n = 300,000); AID 540256; calls by dose curve; tested in HEK293 cells; note: nearly all actives have a fitted effect of over 50% in size
Each line names hits and unclear results; the compound was inactive in the other large screens.

CCOC(=O)c1cnc(SCc2cccc(C)c2)nc1N	Cycloheximide cs 53, Shiga inhibitor 54
Nc1nc(-c2ccc([N+](=O)[O-])cc2)cs1	MARV entry inh inconclusive
CCOC(=O)c1c(NC(=O)c2cc(C)oc2C)sc(C(=O)Nc2ccc(Cl)cc2)c1C	Cycloheximide cs 24, Lassa entry inh inconclusive
COCCN1CN(S(=O)(=O)c2ccccc2)c2nc3ccccc3nc21	none
CCNC(=O)COC(=O)c1cc(-c2ccc(OC)cc2)nc2ccccc12	Lassa entry inh inconclusive
CC(C)CCSc1nc2ccccc2[nH]1	MARV entry inh inconclusive, Cycloheximide cs 52, Shiga inhibitor 102, Lassa entry inh inconclusive
CCOc1ccc(C(=O)NCC(c2ccco2)S(=O)(=O)c2cccs2)cc1 (stereo unspecified)	none (no result: MARV entry inh, Cycloheximide cs, Shiga inhibitor)
NC(=O)c1ccccc1NC(=O)/C=C/c1cccc(Cl)c1	Cycloheximide cs 45, Shiga inhibitor 118
O=C(Cc1ccccc1[N+](=O)[O-])Nc1nccs1	none
CC1CCCC(C)N1/N=C/c1ccc(N(C)C)cc1 (stereo unspecified)	MARV entry inh inconclusive
Cc1cccc(C)c1OCc1cc(C(=O)N2CCC(c3ccccc3)CC2)no1	Cycloheximide cs 41, Shiga inhibitor 100 (no result: MARV entry inh, Lassa entry inh)
COc1ccccc1C(=O)Nc1ccc(Oc2ncnc3sc(-c4ccccc4)cc23)cc1	none
Cc1ccnc(NC(=O)c2cccc(NC(=O)c3ccc(Cl)cc3)c2)c1	none (no result: Cycloheximide cs, Shiga inhibitor)
CC(C)(C)n1cc(S(=O)(=O)c2ccccc2)[nH]c1=O	none
Cc1ccc(S(=O)(=O)NCC(=O)N(CC(=O)NCC2CCCO2)Cc2ccco2)cc1 (stereo unspecified)	Cycloheximide cs 10
COCCCNCCOCCOc1ccc(Cl)cc1C(C)(C)C	MARV entry inh 5.8µM, Lassa entry inh inconclusive
Cc1ccc(Nc2ccc([N+](=O)[O-])nc2[N+](=O)[O-])cc1	Cycloheximide cs 22
CCCCc1nc2cc(C(=O)N3CCCCC3COC)ccc2o1 (stereo unspecified)	Cycloheximide cs 35.3, Shiga inhibitor 86.7, Lassa entry inh inconclusive
CCOc1ccc(NCC(=O)N/N=C/C=C/c2ccccc2)cc1	none
CC1(C)Cc2[nH]c3ccccc3c2C(C)(C)N1	none (no result: MARV entry inh, Lassa entry inh)
COC(=O)[C@@H](NC(=O)c1ccc2c(c1)S(=O)(=O)c1ccccc1C2=O)C(C)C	Lassa entry inh inconclusive
Cc1ccc(Cn2ccnc2SCC(=O)NCc2ccccc2)cc1	none (no result: MARV entry inh, Cycloheximide cs, Shiga inhibitor)
O=C(Nc1cccnc1)C1CCC(CNS(=O)(=O)c2cccc3nsnc23)CC1 (stereo unspecified)	Lassa entry inh inconclusive
Cc1ccsc1C1NC(=O)c2ccccc2N1 (stereo unspecified)	MARV entry inh inconclusive, Cycloheximide cs 23
Cn1c(/C=N/NC(=O)c2ccccc2Br)nc2ccccc21	Cycloheximide cs 14.8, Lassa entry inh inconclusive
CC(C)(C)NC(=S)Nc1ccc(Br)cc1	Cycloheximide cs 32, Shiga inhibitor 58
COc1ccc(CCN(C)C(=O)C2CCCN(C3CCN(Cc4ccccc4)CC3)C2)cc1OC (stereo unspecified)	none (no result: MARV entry inh, Lassa entry inh)
Fc1ccccc1C1CC(c2ccco2)=Nc2ccccc2S1 (stereo unspecified)	Cycloheximide cs 49, Shiga inhibitor 104 (no result: MARV entry inh, Lassa entry inh)
O=C(O/N=C\c1ccc(N2CCOCC2)c([N+](=O)[O-])c1)c1ccccc1Cl	none
Cc1ccc(N2CCN(C(=S)c3ccc(N(C)C)cc3)CC2)cc1	Cycloheximide cs 59, Shiga inhibitor active
O=C(Nc1ccccc1Cl)C(=O)c1cn(CC(=O)N2CCOCC2)c2ccccc12	Cycloheximide cs 58.7, Shiga inhibitor 46.1 (no result: MARV entry inh, Lassa entry inh)
Cc1cccc(-n2c(C)cc(/C=N/O)c2C)c1	none
CCNc1nc(NCC)n2c(SC(C)C(=O)c3ccc(C)cc3)nnc2n1 (stereo unspecified)	MARV entry inh 12µM
c1ccc2cc(CC3=NCCN3)ccc2c1	MARV entry inh inconclusive
CCOc1ncccc1C(=O)Nc1nc(SC)ns1	MARV entry inh inconclusive, Cycloheximide cs 28, Shiga inhibitor 66
COc1cccc(C(=O)Nn2cnnc2)c1	Cycloheximide cs 11.1
CCOc1ccc(CCNC(=O)C2=C(C)C(=O)OC23CCCCC3)cc1	none (no result: Cycloheximide cs, Shiga inhibitor)
C=C1CCC[C@]2(C)C[C@H]3OC(=O)C(CNC(C)(CO)CO)[C@H]3CC12 (stereo partly specified)	MARV entry inh inconclusive
COC(=O)c1ccc(NC(=O)c2cccc(N3C(=O)C4C5C=CC(C6CC56)C4C3=O)c2)cc1 (stereo unspecified)	MARV entry inh inconclusive, Cycloheximide cs 33, Shiga inhibitor 64, Lassa entry inh inconclusive
O=C(CC1C(=O)NCCN1Cc1cccc(Oc2ccccc2)c1)NCCc1ccccn1 (stereo unspecified)	MARV entry inh inconclusive, Lassa entry inh 6.3µM
CCCCOc1ccc(S(=O)(=O)N2CCN(c3ccc(N4CCN(CC)CC4)nn3)CC2)cc1	none (no result: Cycloheximide cs, Shiga inhibitor)
Cc1oc(C(C)(C)C)cc1C(=O)NC1CCN(Cc2ccccc2)CC1	MARV entry inh 10µM, Lassa entry inh inconclusive
NNC(=O)c1sc2cc(C(F)(F)F)cnc2c1-c1cccnc1	none
CCCCN1CN(S(=O)(=O)c2cccs2)c2nc3ccccc3nc21	none (no result: MARV entry inh, Lassa entry inh)
Cc1ccc(-c2nc3ncccn3c2Nc2ccc3c(c2)OCCO3)o1	MARV entry inh inconclusive, Cycloheximide cs 27.4, Shiga inhibitor 70.3, Lassa entry inh inconclusive
Cc1ccc(/C=N/NC(=O)c2ccccn2)o1	Cycloheximide cs 42, Shiga inhibitor 47
CCOC(=O)/C=C/C(=O)OCC(=O)Nc1ccc(Cl)cn1	MARV entry inh inconclusive
COc1ccccc1C#Cc1ccc2c(=O)c3ccccc3n(C)c2c1	none (no result: MARV entry inh, Lassa entry inh)
O=C(Nc1ccc2oc(-c3ccccc3)nc2c1)c1ccncc1	MARV entry inh inconclusive
O=C(OCC(=O)N1CCCCCC1)c1ccc([N+](=O)[O-])cc1Cl	Cycloheximide cs 15 (no result: MARV entry inh, Lassa entry inh)
O=C(OCCN1C(=O)c2ccccc2C1=O)c1ccccc1	Cycloheximide cs 24
Oc1ccccc1CNc1ccc(Br)cn1	MARV entry inh inconclusive, Lassa entry inh inconclusive
CCOc1ccc(/C=N/N(C)c2ccccc2)cc1OC	MARV entry inh inconclusive, Cycloheximide cs 25, Shiga inhibitor 64, Lassa entry inh inconclusive
CCN(CC)CCn1c2c(c(SCC(=O)Nc3ccc(F)c(F)c3)nc1=O)CCC2	MARV entry inh inconclusive (no result: Cycloheximide cs, Shiga inhibitor)
Cn1c(-c2cccc(F)c2)nc2c1c(=O)[nH]c(=O)n2Cc1ccccc1	Lassa entry inh 8.9µM
CCn1ncc(CN2CCCC(C(=O)Nc3cccc(-c4cc5ccccc5[nH]4)c3)C2)c1C (stereo unspecified)	MARV entry inh inconclusive, Lassa entry inh 12.6µM
CC(OC(=O)CCC(=O)N1CCN(S(=O)(=O)c2ccc3ccccc3c2)CC1)C(=O)NC(N)=O (stereo unspecified)	MARV entry inh inconclusive
CC(=O)OCON[N+]([O-])=NC1CCCCC1	none (no result: MARV entry inh, Lassa entry inh)
COc1cccc(-c2cccc(NC(=O)C3CCN(C4CCOCC4)CC3)c2)c1	none (no result: MARV entry inh, Lassa entry inh)
Fc1ccc(F)c(NC(=S)NCCc2ccccc2)c1	MARV entry inh inconclusive, Cycloheximide cs 30, Shiga inhibitor 96, Lassa entry inh inconclusive
COc1cc(NS(=O)(=O)c2ccc(NC(=S)NC(=O)c3cccs3)cc2)nc(OC)n1	none

From PubChem BioAssay
